Measured values: PubChem BioAssay AID1850 (Southern Research Specialized Biocontainment Screening …, 2009)
About 1,000 (0.32%) of roughly 310,000 compounds were called active. How the calls were made is not given here. The list is a sample of the results. Results with a measured potency or affinity are listed apart.

assay: Inhibition of PhoP regulon, Salmonella typhi GFP reporter cells, confirmation, 4 h (AID 1850); conditions: Salmonella Typhi PhoP-promoter GFP reporter, fluorescence, at 50 µM, hits give high values;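 further: 0% = induced wells with vehicle and 100% = uninduced wells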

Row | Compound | inhibition
1 | CCn1c2nc(SCCN3CCOCC3)nnc2c2cc(C)cc(C)c21 | -16.9% (inactive)
2 | CN(C)CCCn1c(SCC(=O)N2CC(=O)Nc3ccccc32)nc2ccccc2c1=O | 0.42% (inactive)
3 | CCCn1c(SCC(=O)N2c3ccccc3Sc3ccccc32)nc2ccccc21 | -6.61% (inactive)
4 | CCN1CCCC1CNC(=O)c1ccc(N2CCOCC2)c(NS(=O)(=O)c2ccc(OC)cc2)c1 (stereo not drawn) | 2.06% (inactive)
5 | CCN1CSC(=S)N(Cc2ccccc2)C1 | -1.16% (inactive)
6 | COc1ccc(CN2CN(C(C)C)CSC2=S)cc1 | 16.3% (inactive)
7 | NCCCC[C@@H]1NC(=O)c2cc([N+](=O)[O-])cc(I)c2SC[C@@H](C(=O)NCC(N)=O)NC(=O)CNC1=O | -0.813% (inactive)
8 | COc1cc(CNCCCN2CCOCC2)ccc1OCC(=O)Nc1cccc(C(F)(F)F)c1 | 8.04% (inactive)
9 | CCOc1cc(CNCCCN2CCOCC2)ccc1OCC(=O)Nc1cccc2ccccc12 | 9.38% (inactive)
10 | CC(C)c1ccccc1NC(=O)C1CN(S(=O)(=O)c2ccccc2)CCN1S(=O)(=O)c1ccccc1 (stereo not drawn) | -5.27% (inactive)
11 | O=C(N/C(=C/c1cccnc1)C(=O)N1CCOCC1)c1ccccc1Cl | 1.54% (inactive)
12 | COc1ccc(C)cc1Nc1n[n+](-c2ccccc2)c(-c2ccc(N(C)C)cc2)s1 | -6.34% (inactive)
13 | C[n+]1c(-c2ccccc2)sc2ccccc21 | -0.28% (inactive)
14 | CCCCn1c(SCC(=O)Nc2cc(C)on2)nnc1-c1ccncc1 | 7.28% (inactive)
15 | Cc1ccc(C(=O)N/C(=C\c2ccco2)C(=O)N2CCCCC2)cc1 | 11.1% (inactive)
16 | CC1=C(C#N)C(c2ccccc2)C2=C(N1)c1ccccc1C2=O (stereo not drawn) | -2.93% (inactive)
17 | CC(=O)C1=C(C)NC2=C(C(=O)c3ccccc32)C1c1ccccc1 (stereo not drawn) | -9.36% (inactive)
18 | COC(=O)C1=C(C)N(CC2CC2)C(=NCCN2CCOCC2)N[C@H]1c1ccccc1 | -21.7% (inactive)
19 | COc1cc(/C=N/NC(=O)c2ccncc2)ccc1OCC(=O)Nc1ccc(C)c(C)c1 | 8.17% (inactive)
20 | Cc1ccc(OCC(O)CNCc2ccc(F)cc2)cc1 (stereo not drawn) | -1.28% (inactive)
21 | COc1ccc(C(OCC(O)CNCCc2ccccc2)c2ccc(OC)cc2)cc1 (stereo not drawn) | -15.4% (inactive)

Row | Compound | inhibition
22 | COc1ccccc1COCC(O)CNCCc1ccc(C(F)(F)F)cc1 (stereo not drawn) | 5.56% (inactive)
23 | Cc1ccc(C(OCC(O)CNC(C)c2ccccc2)c2ccccc2)cc1 (stereo not drawn) | -20.1% (inactive)
24 | COc1ccc2cc(CN(Cc3cccnc3)Cc3nnnn3Cc3ccccc3)c(=O)[nH]c2c1 | -1.66% (inactive)
25 | CCOC(=O)CSc1c(-c2ccc(Cl)cc2)[nH]c2ccccc12 | -5.57% (inactive)
26 | CC1(C)CC(=O)C=C(Nc2ccc(C(=O)O)c(O)c2)C1 | -4.27% (inactive)
27 | N#C/C(=C\c1cn(CCOc2ccccc2)c2ccccc12)C(=O)NCc1cccs1 | -5.68% (inactive)
28 | COc1ccnc(Oc2ccc(C)cc2)c1C#N | 5.63% (inactive)
29 | Cc1ccc(C)c(SCC(=O)NCC(c2ccco2)N2CCCCC2)c1 (stereo not drawn) | 19.8% (inactive)
30 | COc1ccc(NS(=O)(=O)c2cccc(C(=O)NNC(=O)c3cncc(Br)c3)c2)cc1 | 11.8% (inactive)
31 | COc1ccccc1N1CCN(C(=O)/C=C/c2cccs2)CC1 | -0.34% (inactive)
32 | Cc1cc(NS(=O)(=O)c2ccc(NC(=O)Nc3ccccc3)cc2)no1 | -1.36% (inactive)
33 | Cc1cc(NS(=O)(=O)c2ccc(NC(=O)Nc3cccc(C(F)(F)F)c3)cc2)no1 | -2.04% (inactive)
34 | CCN1c2ccccc2NC2C1C(C(C)=O)C(=O)N2c1ccc(Cl)cc1 (stereo not drawn) | -5.05% (inactive)
35 | CCCN1C(=O)c2ccccc2NC1c1cc(OC)c(OC)c(OC)c1 (stereo not drawn) | 4.01% (inactive)
36 | COc1ccc(-c2[nH]ncc2-c2nc(C)cs2)c(O)c1 | -0.79% (inactive)
37 | COc1ccc(OCC(O)Cn2c(=N)n(Cc3ccccc3)c3ccccc32)cc1 (stereo not drawn) | 10.7% (inactive)
38 | N=c1n(Cc2ccccc2)c2ccccc2n1CC(O)COc1ccccc1 (stereo not drawn) | -2.26% (inactive)
39 | Cc1cccc(OCC(O)Cn2c(=N)n(Cc3ccccc3)c3ccccc32)c1 (stereo not drawn) | -11.7% (inactive)
40 | Cc1ccc(OCC(O)Cn2c(=N)n(Cc3ccccc3)c3ccccc32)cc1 (stereo not drawn) | -18.7% (inactive)
41 | Cc1ccn2cc(-c3cccc(NS(C)(=O)=O)c3)nc2c1 | -0.47% (inactive)
42 | CN(C)c1cccc(C(=O)OCC(=O)Nc2ccccc2-c2ccccc2)c1 | -5.83% (inactive)

Row | Compound | inhibition
43 | Cc1ccc(OCCNC(=O)CCC(=O)N2CCOCC2)cc1 | 1.97% (inactive)
44 | CNCc1c(OCc2ccccc2)ccc2ccccc12 | 15.5% (inactive)
45 | CNCc1c(OCc2ccc(F)cc2)ccc2ccccc12 | 20.5% (inactive)
46 | Cc1cc(C)c2nc(C)cc(Nc3ccc(C(=O)NCCO)cc3)c2c1 | 1.42% (inactive)
47 | COc1ccc2oc(C(=O)OCC(=O)N3CC(C)OC(C)C3)c(C)c2c1 (stereo not drawn) | 1.14% (inactive)
48 | O=C1C=C(Nc2ccccc2C(=O)O)c2ccccc2C1=O | 8.73% (inactive)
49 | O=C1C=C(Nc2cccc3cccnc23)c2ccccc2C1=O | 1.58% (inactive)
50 | CCOC(=O)c1ccc(NC2=CC(=O)C(=O)c3ccccc32)cc1 | 0.12% (inactive)
51 | Cc1ccc(NC2=CC(=O)C(=O)c3ccccc32)cc1 | 5.69% (inactive)
52 | CS(=O)(=O)N(CC(=O)N1CCC(C(N)=O)CC1)C1CCCCC1 | -1.33% (inactive)
53 | CCOC(=O)Cc1csc(NC(=O)c2ccc3ncsc3c2)n1 | -6% (inactive)
54 | COc1ccc(-n2nc(C(=O)NCC(=O)NCc3ccccc3OC)c3ccccc3c2=O)cc1 | 8.47% (inactive)
55 | OCCNc1nc(N2CCN(Cc3ccccc3)CC2)nc2ccccc12 | 1.64% (inactive)
56 | c1ccc(CN2CCN(c3nc(N4CCOCC4)c4ccccc4n3)CC2)cc1 | -3.61% (inactive)
57 | OCCN1CCN(c2nc(NCc3ccco3)c3ccccc3n2)CC1 | 3.47% (inactive)
58 | c1ccc(N2CCN(c3nc(NCc4ccco4)c4ccccc4n3)CC2)cc1 | 13.6% (inactive)
59 | O=C(NC(=S)N1CCN(c2ccc([N+](=O)[O-])cc2)CC1)c1ccco1 | -9.69% (inactive)
60 | CCC1(c2ccccc2)NC(=O)N(CC(=O)Nc2nnc(C3CC3)s2)C1=O (stereo not drawn) | -9.36% (inactive)
61 | COc1ccc(OC)c2[nH]c(=O)c(CCNS(=O)(=O)c3ccc(C)cc3)cc12 | 7.93% (inactive)
62 | C#CCOCCOCCOCCNc1nc(N2CCN(C(=O)[C@H]([C@@H](C)CC)n3cc([C@@H](N)CC(C)C)nn3)CC2)nc(N2CCN(C(=O)[C@H](Cc3cc4ccccc4[nH]3)n3cc([C@@H](N)Cc4ccc(O)cc4)nn3)CC2)n1 | -29.1% (inactive)
63 | C#CCOCCOCCOCCNc1nc(N2CCN(C(=O)C(CCC(=O)O)n3cc(C(N)CC(C)C)nn3)CC2)nc(N2CCN(C(=O)C(Cc3cc4ccccc4[nH]3)n3cc(C(N)Cc4ccc(O)cc4)nn3)CC2)n1 (stereo not drawn) | -1.42% (inactive)

Row | Compound | inhibition
64 | C#CCOCCOCCOCCNc1nc(N2CCN(C(=O)[C@H]([C@@H](C)CC)n3cc([C@@H](N)Cc4ccc(O)cc4)nn3)CC2)nc(N2CCN(C(=O)[C@H](Cc3cc4ccccc4[nH]3)n3cc([C@@H](N)C(C)CC)nn3)CC2)n1 (stereo partly drawn) | 17.7% (inactive)
65 | C#CCOCCOCCOCCNc1nc(N2CCN(C(=O)[C@H](Cc3ccc(O)cc3)n3cc([C@@H](N)C(C)CC)nn3)CC2)nc(N2CCN(C(=O)[C@H](Cc3cc4ccccc4[nH]3)n3cc([C@@H](N)CC(C)C)nn3)CC2)n1 (stereo partly drawn) | 11% (inactive)
66 | C#CCOCCOCCOCCNc1nc(N2CCN(C(=O)[C@H](CCC(=O)O)n3cc(C(N)Cc4ccc(O)cc4)nn3)CC2)nc(N2CCN(C(=O)[C@H](Cc3cc4ccccc4[nH]3)n3cc(C(N)CC(C)C)nn3)CC2)n1 (stereo partly drawn) | 5.34% (inactive)
67 | C#CCOCCOCCOCCNc1nc(N2CCN(C(=O)C(Cc3ccc(O)cc3)n3cc(C(N)CC(C)C)nn3)CC2)nc(N2CCN(C(=O)C(Cc3cc4ccccc4[nH]3)n3cc(C(N)C(C)CC)nn3)CC2)n1 (stereo not drawn) | 18.1% (inactive)
68 | CCc1ccccc1NNC(=O)c1cc(C)on1 | -26.6% (inactive)
69 | Cc1cc(OCC(=O)N2CCC(C(=O)O)(c3ccccc3)CC2)c2c(C)c(C)c(=O)oc2c1 | 1.07% (inactive)
70 | O=C(Cn1cnc2c(oc3ccccc32)c1=O)N1CCCc2ccccc21 | 1.66% (inactive)
71 | Cc1cc(NC(=O)c2cccc(S(=O)(=O)N3CC(c4ccccc4)CC3=O)c2)no1 (stereo not drawn) | -38.2% (inactive)
72 | O=C1CC(C(=O)Nc2ccccc2)S/C(=N\NC(=O)c2ccccc2Cl)N1 (stereo not drawn) | 21.9% (inactive)
73 | O=C(O)c1cc(C(F)(F)F)nc2c(C(F)(F)F)cccc12 | -2.04% (inactive)
74 | OC(c1cc(C(F)(F)F)nc2c(Cl)cc(Cl)cc12)C1CCCCN1 (stereo not drawn) | 0.54% (inactive)
75 | OC(c1cc(-c2ccc(C(F)(F)F)cc2)nc(C(F)(F)F)c1)C1CCCCN1 (stereo not drawn) | -0.73% (inactive)
76 | COc1ccc(OC)c(C(O)C2CCCCN2)c1 (stereo not drawn) | -3.76% (inactive)
77 | COc1ccc(C2Cc3ccccc3C(=O)O2)cc1 (stereo not drawn) | 7.74% (inactive)
78 | CSCCC(NC(N)=O)C(=O)NCc1cccc(Cl)c1 (stereo not drawn) | 3.4% (inactive)
79 | CN(C(=O)c1ccco1)c1nc(-c2ccccc2)cs1 | -0.59% (inactive)
80 | CN(C)C(=O)c1cn(-c2ccccc2)nc1-c1cc2ccccc2oc1=O | -9.39% (inactive)
81 | CSC1=NC(C)(C)C=C(/C=C/c2ccc(Cl)cc2Cl)N1 | 4.11% (inactive)
82 | Clc1ccc(/C=C/c2nc3ccccc3[nH]2)c(Cl)c1 | 7.7% (inactive)
83 | CC(c1ccccc1)N1CC(C(=O)NC2CCCC2)CC1=O (stereo not drawn) | -13.4% (inactive)
